Experimental findings from PubChem BioAssay are described below.

Assay [1] is described as follows: liver-stage malaria parasite growth inhibition, primary screen, cell-based, HepG2, luciferase luminescence, HepG2 viability (AID 624349; in the data active = parasite load remaining mostly below about 12%, no sharp cut-off; inactive = mostly above about 10%;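 note: 100% = mean of DMSO negative control wells on the same plate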). The settings on record: P. berghei liver stage in HepG2, luciferase luminescence, concentration not given here; parasite load remaining: stronger effect = lower value; viability: measured here: HepG2 viability without parasites.
Assay [2] can be described thus: stimulators of nuclear beta-catenin in C2C12, primary screen, imaging, WNT3A-conditioned medium, mouse C2C12, NPC library (AID 1117326; in the data active = nuclear beta-catenin stimulation mostly above about 4.2%, no sharp cut-off; inactive = mostly below about 10%). The settings on record: stronger effect = higher value.
Assay [3] can be described thus: stimulators of insulin release from INS-1E, primary screen, cell-based, 5 mM glucose, NPC library (AID 1117329;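 active = compound raises insulin release from rat beta cells at 5 mM glucose, no numeric limit stated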). The note with it: rat INS-1E insulin secretion, at 10 µM, stronger effect = higher value.
A short description of assay [4]: growth inhibition of GSK3B-pretreated HCT116 cells – cell-based, CellTiter-Glo, 0.2 to 20 µM (AID 1117336;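 active = compounds lowering colon cancer cell viability after pretreatment blocking the GSK3B kinase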). The settings on record: HCT116 viability after GSK3B inhibitor, at 20 µM, stronger effect = higher value.
A short description of assay [5]: inhibition of endothelial tube formation, primary screen, imaging, VEGF stimulated, CD31 staining, tube area, NPC library (AID 1117340;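 active = compound that reduces growth-factor-driven endothelial tube area in a mixed cell culture, no cutoff stated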). The note with it: VEGF-stimulated ADSC/ECFC co-culture, at 10 µM, stronger effect = higher value.
Assay [6] in a line: glucagon-like peptide 1 release enhancers, primary assay, NCI-H716 cell line, NPC library (AID 1117341;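 active = compound raises GLP1 secretion from the human gut endocrine cells, with no numeric limit stated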). The settings on record: NCI-H716 cells, at 10 µM, stronger effect = higher value.
The nature of assay [7]: HCT116 colon cancer cell growth inhibition, primary screen, CellTiter-Glo luminescence, NPC library (AID 1117342;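 active = compounds that lower survival of HCT116 colon cancer cells in the luminescence readout, no numeric limit stated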). The note with it: at 20 µM (top of the series). Background: Cellular ATP, detected with luciferase, serves as a proxy for viable cell number.
Assay [8] in a line: CellTiter-Glo luminescent readout of SW480 viability loss, NPC library primary (AID 1117343;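 active = compounds that lower viability of the colon cancer cells in the luminescence readout, with no numeric limit stated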). The note with it: CellTiter-Glo luminescence; at 20 µM (top of the series) unless noted.
Assay [9] in a line: decreased DLD-1 cellular survival, CellTiter-Glo luminescent readout, NPC compound collection, primary HTS (AID 1117346;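 active = compounds that lower survival of DLD-1 colon cancer cells in the luminescence readout, no cutoff given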). The note with it: DLD-1 viability, CellTiter-Glo luminescence; at 20 µM (top of the series).
Assay [10] relates to Aerobactin synthetase IucA (Klebsiella pneumoniae). The assay is described as follows: IucA aerobactin synthetase inhibitors, biochemical, Tocris library, absorbance (AID 1345561; call rule not given here;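 note: 100% = enzyme without compound and 0% = no enzyme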). The settings on record: purified IucA enzyme assay, absorbance (OD) read-out; stronger effect = lower value;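 tested at 8 µM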.
Assay [11] can be described thus: sensitizers of A549 cells to miR-34 induction, primary screen, imaging, A549 dox-inducible miR-34, nuclei and caspase counts (AID 1347080). The note with it: A549 miR-34 inducible, Hoechst nuclei count, 48 h.
A short description of assay [12]: viability rescue of complex I mutant cybrids, primary screen, cell-based, galactose medium, ATP luminescence (AID 1645843;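 active = z-score of at least 1.8 in each of two replicates, scored against plate mean and spread of sample wells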;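 note: positive z means more ATP and so rescue of galactose-driven cybrid death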). The note with it: complex I mutant cybrid cells, 72 h, stronger effect = higher value.
Assay [13] in a line: survival rescue of mitochondrial mutant cells in low glucose, primary screen, MELAS cybrids, Rieske KO mouse fibroblasts, CellTiter-Glo (AID 1508586;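 active = mean z-score across replicates of 1.96 or higher in either the MELAS or the Rieske mutant cell line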;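 note: z relative to plate mean and SD of compound and empty wells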).
The nature of assay [14]: growth inhibition of DIPG glioma cells, dose response, cell-based, SU-DIPG-XVII, MIPE5.0, CellTiter-Glo, qHTS (AID 1347060; cut-off not given, nearly all actives have AC50 up to about 26 µM). The settings on record: SU-DIPG-XVII viability, CellTiter-Glo ATP luminescence.
Assay [15] is described as follows: growth inhibition of DIPG glioma cells, dose response, cell-based, SU-DIPG-XIII, MIPE4.0, CellTiter-Glo, qHTS (AID 1347061; cut-off not given, nearly all actives have AC50 up to about 37 µM;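 note: cells exposed to compound for 48 hours before readout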). The settings on record: SU-DIPG-XIII viability, CellTiter-Glo ATP luminescence.
Assay [16] can be described thus: viability loss in pontine glioma line – cell-based, SU-DIPG-XXV, MIPE5.0, CellTiter-Glo, qHTS, dose response (AID 1347065; cut-off not given, nearly all actives have AC50 up to about 26 µM;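 note: cells exposed to compound for 48 hours before ATP readout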). The settings on record: CellTiter-Glo ATP luminescence.
The nature of assay [17]: SU-DIPG-VI glioma cell viability, MIPE4.0 library, CellTiter-Glo luminescence, qHTS (AID 1347066; cut-off not given, nearly all actives have AC50 up to about 30 µM;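 note: cells exposed to compound for 48 hours before readout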). The settings on record: CellTiter-Glo ATP luminescence.
Assay [18] is described as follows: SU-DIPG-XXV glioma cell viability, MIPE5.0 library, qHTS (AID 1347068; cut-off not given, nearly all actives have IC50 up to about 30 µM). (Quantitative high-throughput screening tests each substance at several concentrations.)
Setting [19] is: stronger effect = lower value, cell number ratio, induced over uninduced.
Setting [20] is: measured here: relative caspase fold change +Dox/-Dox.
Setting [21] is: measured here: total cells with miR-34 induction, stronger effect = lower value.
The mark [22] stands for this setting: measured here: total cells without miR-34 induction.
Setting [23] is: MELAS cybrid survival, CellTiter-Glo 48 h, stronger effect = higher value.
Where [24] appears, read: Rieske KO mouse fibroblast survival, CellTiter-Glo 72 h.

The viability is a read-out of living cells in per cent, often relative to untreated cells. Broadly, the remaining activity is the signal under treatment as a percentage of the control signal.

“And” between values parts separate entries of the source, which are not always exact repeats. Identical values can stand only once. Records with an inconclusive call do not appear. Where a structure was tested more than once in an assay, its records may differ in their call. The source made the active and inactive calls.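 Rule for the calls, unless noted: active = compounds whose cell count with miR-34 switched on is under 0.7 times the count with it off; inactive = the rest.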

Take `COc1ccc2c(c1OC)C(=O)O[C@@H]2[C@H]1c2c(cc3c(c2OC)OCO3)CCN1C`: the parasite load remaining in assay [1] is 89.7% (inactive) and 72.1% (inactive). Also, in assay [1], the viability was 104% and 75.4%. In addition, the nuclear beta-catenin stimulation in assay [2] (at 10 µM) is 3.5% (inactive); in assay [2] (stimulation, at 2 µM), 0.1%. The insulin secretion stimulation in assay [3] is 2% (inactive). The viability decrease in assay [4] was 55.6% (active). In addition, in assay [5], the tube area decrease is 4.1% (inactive). In addition, the GLP1 secretion stimulation in assay [6] is -1.8% (inactive). In addition, the inhibition of viability in assay [7] is 46.2% (inactive). Besides, the results for the viability decrease (inhibition) in assay [8] and in assay [9] were 90.4% (active) and 2.7% (inactive), respectively. Further, the remaining activity in assay [10] is 111% (inactive). The fold change in assay [11] (setting [19]) is 0.961 (inactive) and 0.857 (inactive) and 1.04 (inactive); in assay [11] (setting [20]), 0.539 and 1.29 and 0.971. Further, the cell count in assay [11] (setting [21]) was 6010 and 7290 and 6960; in assay [11] (setting [22]), 6250 and 8520 and 6720. The z-score in assay [12] was 0.555 (inactive) and 0.075 (inactive).

Take `CCN1CCC[C@H]1CNC(=O)c1c(OC)ccc(Br)c1OC`: in assay [1], the parasite load remaining was 122% (inactive) and 75.7% (inactive). For the same molecule, in assay [1], the viability is 119% and 100%. Further, the nuclear beta-catenin stimulation in [2] (at 10 µM) was 0.4% (inactive); in assay [2] (stimulation, at 2 µM), -0.6%. For the same molecule, in [3], the insulin secretion stimulation was 6.1% (inactive). Besides, in assay [4], the viability decrease is -9.5% (inactive). For the same molecule, the tube area decrease in assay [5] was 19.3% (active). Moreover, the GLP1 secretion stimulation in [6] was 0.8% (inactive). Further, the inhibition of viability in assay [7] is 6.8% (inactive). In addition, the results for the viability decrease (inhibition) in [8] and in assay [9] were -6.9% (inactive) and 6.8% (inactive), respectively. Also, the remaining activity in assay [10] was 89% (inactive). Also, the fold change was 0.989 (inactive) and 0.971 (inactive) and 0.881 (inactive) in assay [11] (setting [19]); 0.662 and 1.03 and 1.37 in assay [11] (setting [20]). The cell count in [11] (setting [21]) is 9050 and 9640 and 10200; in assay [11] (setting [22]), 9150 and 9920 and 11500. For the same molecule, the z-score was 0.167 (inactive) and 0.0526 (inactive) in assay [13] (setting [23]); -0.0474 and -0.355 in [13] (setting [24]); 0.63 (inactive) and 0.485 (inactive) in [12].

As for `C1COC(NC(C2CC2)C2CC2)=N1`, the parasite load remaining in assay [1] is 46.7% (inactive). Also, in assay [1], the viability is 103%. Besides, the nuclear beta-catenin stimulation in [2] (at 10 µM) was 0.2% (inactive); in [2] (stimulation, at 2 µM) it was -0.7%. For the same molecule, in assay [3], the insulin secretion stimulation is 1.6% (inactive). The viability decrease in [4] is -1.8% (inactive). In addition, the tube area decrease in [5] is -7.6% (inactive). In addition, the GLP1 secretion stimulation in assay [6] is 1.5% (inactive). In [7], the inhibition of viability was 5.7% (inactive). For the same molecule, the viability decrease (inhibition) in assay [8] is -4% (inactive); in assay [9], 7.9% (inactive). In addition, the remaining activity in assay [10] was 98.2% (inactive). Further, the outcome in assay [14], in [15], in [16], in assay [17] and in assay [18] was inactive. Also, the fold change was 0.947 (inactive) and 0.935 (inactive) and 0.925 (inactive) in [11] (setting [19]); 1.18 and 0.627 and 1.06 in assay [11] (setting [20]). In addition, the cell count in [11] (setting [21]) was 9720 and 9420 and 10200; in assay [11] (setting [22]) it was 10300 and 10100 and 11000. Moreover, the z-score is 0.462 (inactive) in assay [13] (setting [23]); 0.9 in assay [13] (setting [24]); 0.365 (inactive) and -0.285 (inactive) and 0.8 (inactive) in assay [12].

For the molecule `CCOC(=O)c1cnc2c(cnn2CC)c1NN=C(C)C`, the parasite load remaining in [1] is 33.1% (inactive). Moreover, the viability in assay [1] was 68.5%. The nuclear beta-catenin stimulation in assay [2] (at 10 µM) is -1.1% (inactive); in [2] (stimulation, at 2 µM), 1.4%. Further, the insulin secretion stimulation in assay [3] was 5.8% (inactive). For the same molecule, in assay [4], the viability decrease is -110% (inactive). Besides, the tube area decrease in assay [5] is -6% (inactive). The GLP1 secretion stimulation in assay [6] was 0.7% (inactive). For the same molecule, the inhibition of viability in assay [7] is 29.6% (inactive). Moreover, the viability decrease (inhibition) in [8] is 21.1% (inactive); in assay [9], 27.5% (inactive). Also, the remaining activity in assay [10] was 115% (inactive). Also, the fold change in assay [11] (setting [19]) was 1 (inactive) and 0.89 (inactive) and 0.857 (inactive); in [11] (setting [20]) it was 1.06 and 0.8 and 1.84. For the same molecule, the cell count in assay [11] (setting [21]) was 7810 and 7710 and 8880; in [11] (setting [22]) it was 7780 and 8670 and 10400. The z-score in [13] (setting [23]) was 1.91; in [13] (setting [24]), 2.39; in assay [12], 1.13 (inactive) and 2.63 (active) and 1.51 (inactive).
